Results as given in PubChem BioAssay (Tox21).
Records with an inconclusive call do not appear. Active and inactive are the calls of the source. Unless noted, calls follow the shape of the full dose curve.

Tests used:
[1] = qHTS assay to identify small molecule antagonists of the estrogen related receptor signaling pathway with the pleiotropic PPARgamma coactivator (PGC) from Tox21 10K library - cell viability counter screen (AID 1224840; active = well fitted cell-killing curve with a large enough effect in the repeat runs, not every such curve was filed as active; also: nearly all actives have a fitted effect of over 40% in size)
Procedure, shortened: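 PGC/ERR cells, 2,000/well; 6 h pre-incubation 37 C/5% CO2; cpd in DMSO via pin tool; 17.5 h 37 C; CellTiter-Fluor, 30 min; fluorescence.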

[2] = biological target: Thyrotropin receptor (Homo sapiens) (UniProt P16473); experiment: qHTS assay to identify small molecule agonists of the thyroid stimulating hormone receptor (TSHR) signaling pathway (AID 1224843); also: nearly all actives have a fitted effect of over 45% in size
Procedure, shortened: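 Cell line HEK293 with TSHR; density 800/well. Exposure 30 min RT. Readout HTRF cAMP (cAMP-d2/anti-cAMP-cryptate), 1 h RT before reading.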

[3] = qHTS assay to identify small molecule agonists of the hypoxia (HIF-1) signaling pathway - cell viability counter screen (AID 1224844); also: nearly all actives have a fitted effect of over 50% in size
Procedure, shortened: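 ME-180 HRE-bla cells, 2,000/well, 0.5% dialyzed FBS; 5 hr settle, 17 hr compound at 37C/5% CO2; CCF4-AM reporter read first, then CellTiter-Glo luminescence after 30 min RT.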

[4] = qHTS assay to identify small molecule agonists of H2AX (AID 1224845; active = well fitted activation curve with a large enough effect in the signal ratio in the repeat runs, not every such curve was filed as active; the % refers to the signal ratio)
Procedure, shortened: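 Wild-type CHO-K1 cells plated overnight, then exposed 3 hr at 37C to compounds at 15 concentrations (0.76% DMSO). Lysed, then HTRF anti-pH2AX(S139)-cryptate/anti-H2AX-d2 detection after 24 hr at room temperature; emissions 665 and 620 nm.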

[5] = qHTS assay to identify small molecule agonists of the hypoxia (HIF-1) signaling pathway (AID 1224846; active = well fitted activation curve with a large enough effect in the signal ratio in the repeat runs, not every such curve was filed as active; the % refers to the signal ratio)
Procedure, shortened: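 Cell line: CellSensor HRE-bla ME-180; 2,000 cells/well; 0.5% dialyzed FBS; 5 h preincubation; DMSO compound pin transfer; 17 h, 37C, 5% CO2; CCF4-AM added; bla FRET signal scored for activation.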

[6] = qHTS assay to identify small molecule agonists of H2AX - cell viability counter screen (AID 1224847); also: top concentration of the series differs between compounds; nearly all actives have a fitted effect of over 30% in size
Procedure, shortened: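 Read-out: CellTiter-Glo luminescence, 30 min RT. Cells: wild-type CHO-K1, 1000/well, 10% FBS, plated overnight at 37C. Treatment: 15 concentrations, 3 hr, 37C, 0.76% DMSO.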

[7] = qHTS assay to identify small molecule antagonists of the estrogen related receptor signaling pathway with the pleiotropic PPARgamma coactivator (PGC) from Tox21 10K library (AID 1224841; call rule not given here; also: series mostly up to about 92 µM; actives are mostly falling curves and most rising ones were filed inactive; nearly all actives have a fitted effect of over 50% in size)
Procedure, shortened: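 PGC/ERR cell line, 2,000 cells/well; 6 h pre-incubation 37 C/5% CO2; compounds (DMSO) pinned in; 18 h, 37 C; One-Glo, 30 min RT; luminescence.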

[8] = qHTS assay to identify small molecule agonists of the estrogen related receptor signaling pathway with the pleiotropic PPARgamma coactivator (PGC) from Tox21 10K library (AID 1224842; active = well fitted curve in the direction sought with a large enough effect in the repeat runs; an effect the other way counts as inactive or inconclusive; also: nearly all actives have a fitted effect of over 15% in size)
Procedure, shortened: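 PGC/ERR reporter cells (NTP line) were seeded 2,000 per well, rested 6 h at 37 C/5% CO2, then pin-dosed with compounds in DMSO for 18 h at 37 C; luciferase read by One-Glo luminescence after 30 min at room temperature.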

[9] = qHTS assay to identify small molecule antagonists of the estrogen related receptor (ERR) signaling pathway from Tox21 library (AID 1224848; active = well fitted curve in the direction sought with a large enough effect in the repeat runs; an effect the other way counts as inactive or inconclusive; also: nearly all actives have a fitted effect of over 50% in size)
Procedure, shortened: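 Screening used an ERR reporter line supplied by NTP, exposed for 18 h at 37 C to library compounds delivered in DMSO. Signal was luciferase luminescence developed with ONE-Glo at room temperature for 30 min.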

[10] = qHTS assay to identify small molecule agonists of the estrogen related receptor (ERR) signaling pathway from Tox21 library (AID 1224849); also: nearly all actives have a fitted effect of over 15% in size
Procedure, shortened: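 ERR cells, 6 h pre-incubation 37 C/5% CO2; cpd in DMSO pinned; 18 h 37 C; ONE-Glo added, 30 min RT; luminescence read. Agonist mode, qHTS.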

Measured: Potency

Thyrotropin receptor (Homo sapiens), sequence (P16473 whole entry, looked up): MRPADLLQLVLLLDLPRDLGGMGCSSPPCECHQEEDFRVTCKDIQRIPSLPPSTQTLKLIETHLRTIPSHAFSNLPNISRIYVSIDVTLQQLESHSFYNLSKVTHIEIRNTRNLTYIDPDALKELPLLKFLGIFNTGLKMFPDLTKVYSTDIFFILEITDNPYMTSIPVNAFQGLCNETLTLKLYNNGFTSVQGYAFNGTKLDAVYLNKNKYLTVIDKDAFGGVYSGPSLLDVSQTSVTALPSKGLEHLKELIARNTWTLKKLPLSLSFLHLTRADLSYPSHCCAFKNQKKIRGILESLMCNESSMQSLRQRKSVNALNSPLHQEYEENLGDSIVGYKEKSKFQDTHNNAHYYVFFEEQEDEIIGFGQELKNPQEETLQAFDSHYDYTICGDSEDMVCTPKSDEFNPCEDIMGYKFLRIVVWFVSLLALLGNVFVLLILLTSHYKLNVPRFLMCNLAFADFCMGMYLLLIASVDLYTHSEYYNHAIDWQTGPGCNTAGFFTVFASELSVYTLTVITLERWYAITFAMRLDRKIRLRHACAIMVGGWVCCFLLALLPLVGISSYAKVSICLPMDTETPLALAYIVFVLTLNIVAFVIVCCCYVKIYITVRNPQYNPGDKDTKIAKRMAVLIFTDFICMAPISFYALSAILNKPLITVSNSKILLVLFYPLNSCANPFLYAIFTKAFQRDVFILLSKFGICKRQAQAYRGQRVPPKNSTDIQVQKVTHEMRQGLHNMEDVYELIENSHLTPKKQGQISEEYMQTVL

CCCCC(=O)N(C)C
inactive: [1] | [2] | [3] | [4] | [5] | [6]

CO/N=C(/C(=O)N[C@@H]1C(=O)N2C(C(=O)O)=C(Cn3nnc(C)n3)CS[C@H]12)c1csc(N)n1
inactive: [1] | [2] | [3] | [4] | [5] | [6]

O=C1OC(=O)c2ccccc21
inactive: [1] | [2] | [3] | [4] | [5] | [6]

C1CCN2C[C@@H]3C[C@@H](CN4CCCC[C@@H]34)[C@H]2C1
inactive: [1] | [7] | [8] | [3] | [4] | [6] | [9] | [10]

COc1cc2c3cc1Oc1cc(ccc1O)C[C@@H]1c4c(cc(OC)c(O)c4Oc4ccc(cc4)C[C@@H]3N(C)CC2)CC[N+]1(C)C
inactive: [1] | [2] | [3] | [4] | [5] | [6]

CCOC(=O)CC#N
inactive: [1] | [2] | [3] | [4] | [5] | [6]

Cc1ccccc1N1CCN(CCc2nnc3n2CCCC3)CC1
inactive: [1] | [2] | [3] | [4] | [5] | [6]

CNC(=O)C(c1ccccc1)c1ccccc1
inactive: [1] | [2] | [3] | [4] | [5] | [6]

COC(=O)CCC(=O)O
inactive: [1] | [2] | [3] | [4] | [5] | [6]

CCN(Cc1cccc(S(=O)(=O)O)c1)c1ccccc1
inactive: [1] | [2] | [3] | [4] | [5] | [6]

O=S(=O)(O)CCO
inactive: [1] | [2] | [3] | [4] | [5] | [6]

CCNC(=O)/C=C/c1cccc(Br)c1
inactive: [1] | [2] | [3] | [4] | [5] | [6]
